Assay outcomes from PubChem BioAssay.
Eya2 phos inh – Eya2 (human) phosphatase inhibition | actives 0.006% (n = 330,000) | O00167 | Potency, µM (titrated, usually from 76.9 µM), for the others: at the top dose activity, negative = inhibition, hits mostly inhibitors | AID 488837 | recombinant Eya2, OMFP fluorescence dephosphorylation (OMFP is methylfluorescein phosphate); further: potency means the concentration at half of the fitted maximal effect; on the % scale 0 is the no-effect control and ±100 the full control effect
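Eya2 protein (added as 0.2 uM solution) was preincubated with compound for 10 min at ambient temperature in 50 mM HEPES pH 7.5, 50 mM NaCl, 5 uM MgCl2, 0.05% BSA, 1 mM DTT. OMFP (added at 50 uM) then reacted 10 min; fluorescence read at 485/525 nm.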
TrxR1 substrate – is turned over as a substrate by rat TrxR1 | actives 0.01% (n = 390,000) | purified TrxR1 substrate turnover, NADPH consumption readout | Potency, µM (top dose mostly 114 µM), for the others: top-dose activity change, negative = substrate turnover | O89049; further: potency means the concentration at half of the fitted maximal effect; on the % scale 0 is the no-effect control and ±100 the full control effect; nearly all actives have a fitted effect of over 50% in size
Target sequence (O89049 whole entry, looked up): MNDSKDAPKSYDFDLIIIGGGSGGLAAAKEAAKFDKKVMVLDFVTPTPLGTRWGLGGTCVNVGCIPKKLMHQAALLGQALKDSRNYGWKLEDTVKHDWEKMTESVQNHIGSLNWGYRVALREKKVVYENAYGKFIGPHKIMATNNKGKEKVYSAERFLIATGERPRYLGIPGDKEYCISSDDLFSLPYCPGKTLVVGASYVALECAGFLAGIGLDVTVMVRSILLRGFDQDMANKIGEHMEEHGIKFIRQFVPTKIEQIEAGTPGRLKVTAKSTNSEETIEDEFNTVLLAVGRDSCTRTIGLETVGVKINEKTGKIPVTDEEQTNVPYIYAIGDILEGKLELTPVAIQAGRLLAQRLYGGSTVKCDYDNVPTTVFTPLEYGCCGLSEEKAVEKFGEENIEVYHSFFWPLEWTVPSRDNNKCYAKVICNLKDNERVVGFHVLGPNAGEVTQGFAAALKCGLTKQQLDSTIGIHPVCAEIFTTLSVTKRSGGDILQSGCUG
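Rat TrxR1, dispensed at 90 nM, was prereduced with 400 uM NADPH (final) for 5 min at ~22 deg C, then incubated with compound 15 min before 400 uM selenite. A first-read NADPH fluorescence drop versus no-compound background flagged substrates.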
TrxR1 inh – rat TrxR1 inhibition; Potency, µM (doses to about 114 µM), inactives show at the highest dose activity change, negative = inhibition, hits mostly inhibitors; O89049; actives 1% (n = 390,000); recombinant rTrxR1, NADPH fluorescence consumption, selenite substrate; further: potency means the concentration at half of the fitted maximal effect; on the % scale 0 is the no-effect control and ±100 the full control effect; nearly all actives have a fitted effect of over 65% in size
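Rat TrxR1 (90 nM in the dispensed reagent) was pre-reduced with 400 uM NADPH for 5 min at room temperature, then incubated with compound for 15 min. After 400 uM selenite was added, NADPH fluorescence (Ex 340/Em 450 nm) was followed for 8 min.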
IDH1 R132H inh – blocks human mutant IDH1 R132H enzyme. O75874. IDH1-R132H enzyme, NADPH consumption, diaphorase/resazurin fluorescence. Potency, µM (doses to about 76.6 µM), for the others: at the top dose activity change, negative = inhibition, actives largely listed as inhibitors. actives 0.093% (n = 390,000). AID 602179; further: potency means the concentration at half of the fitted maximal effect; on the % scale 0 is the no-effect control and ±100 the full control effect; nearly all actives have a fitted effect of over 65% in size
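IDH1-R132H (0.5 ug/mL dispensed) in pH 7.5 Tris buffer was preincubated 30 min with compound, then given a substrate mix of 0.016 mM NADPH and 2 mM alpha-KG for 80 min at room temperature; remaining NADPH was read by diaphorase/resazurin fluorescence.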
FBPA coupling cs – counter-screen for Giardia aldolase inhibitors: coupling enzyme system | coupling enzyme system counterscreen, AmpLite Red fluorescence | activity change, negative = inhibition, % at 58.2 µM, hits read low | actives 0.67% (n = 290,000); in the data active means activity change below about -30%; further: on the % scale 0 is the no-effect control and ±100 the full control effect
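Compounds tested against the coupling enzymes alone at 57.5 uM final; readout was AmpLite Red fluorescence (525/598 nm) after 20 min at RT.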
Resorufin autofl – interferes with resorufin fluorescence in IDH1 counter-screen; 750 tested, under 10 active; shares compounds with IDH1 R132H inh; Resorufin detection reagent fluorescence interference, cell-free; inhibition of signal, % at 51.2 µM;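 further: 0% = wells with normal resorufin and full inhibition = wells lacking resorufin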
WT IDH1 inh – wild-type IDH1 (human) inhibition counterscreen; shares compounds with IDH1 R132H inh; WT IDH1 enzyme, NADPH diaphorase/resazurin fluorescence; Potency, µM (titrated, usually from 115 µM), inactives show at the highest dose activity change, negative = inhibition, hits mostly inhibitors; actives 9% (n = 750);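 further: potency means the concentration at half of the fitted maximal effect; 0% = full WT IDH1 enzyme control and full inhibition = no enzyme wells; nearly all actives have a fitted effect of over 55% in size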
mIDH1 confirm – mutant IDH1 (human) inhibition, confirmed. shares compounds with IDH1 R132H inh. IDH1 R132H enzyme, NADPH diaphorase/resazurin fluorescence. Potency, µM (series often up to 76.6 µM), inactives show at the highest dose activity change, negative = inhibition, actives largely listed as inhibitors. actives 83% (n = 750); further: potency means the concentration at half of the fitted maximal effect; nearly all actives have a fitted effect of over 50% in size
* = called active by the depositor; i = inactive; u = inconclusive; x = no result shown; [ ] = remark or other dose. This is a sample that favours compounds with a hit; in the whole collection about 1.5% have one here. Unless noted, the call rests on the fitted dose curve; in most records, active means well fitted curve in the direction sought with a large enough effect; inconclusive means small, poorly fitted or top-dose-only effect, or another doubt; inactive means no such curve, though single readings can be large; an effect the other way counts as inactive or inconclusive.

SMILES	Eya2 phos inh	TrxR1 substrate	TrxR1 inh	IDH1 R132H inh	FBPA coupling cs	Resorufin autofl	WT IDH1 inh	mIDH1 confirm
Cc1ccc(N(C(=O)Cc2cccs2)C(C(=O)NC2CCCCC2)c2ccccn2)cc1C (centres undefined)	-2.7%	-10.6%	-8.5%	u	1.0	-1.1	2.1%	10µM*
COCCn1c(C)cc(O)c(C(c2ccccc2)N2CCN(CCO)CC2)c1=O (centres undefined)	x	6.2%[57.1 µM]	u	1.4%	x	x	x	x
Cc1cccc(N2C(=O)CCSC23C(=O)N(Cc2ccc(F)cc2)c2ccccc23)c1 (centres undefined)	x	-11.6%	12.3%	u	x	-2.4	-17.4%	20µM*
Cc1ccc2c(c1)Oc1ccc(NC(=O)CCl)cc1C(=O)N2	-3.4%	2.2%	u	13.1µM*	2.9	-2.0	70.8µM*	6.31µM*
CCN1CCN(C(c2ccccc2F)c2c(O)cc(C)n(CCOC)c2=O)CC1 (centres undefined)	x	4.7%[57.1 µM]	u	1.3%	x	x	x	x
CCN(CC)c1ccc(/C=C/c2ccc3ccccc3n2)cc1	x	-10.9%	-5.9%	x	x	x	x	x
O=[N+]([O-])c1ccc2c(c1)C=C/C2=C/c1ccccc1	x	-1.9%	u	x	x	x	x	x
Cc1ccc(NCc2ccccc2O)cc1	9.0%	5.2%	12.2%	2.1%	-0.7	x	x	x
CC(=O)Nc1ccc(NC(=O)c2nc(S(=O)(=O)Cc3ccccc3)ncc2Cl)cc1	1.2%	-2.0%	15.0%	-11.2%	x	x	x	x
Cn1c(SSc2ccc(-c3cccnc3)n2C)ccc1-c1cccnc1	x	-16.5%	44.7%	10.4µM*	x	0.9	360.1%	35.5µM*
COc1cc(N(C(=O)Cc2cccs2)C(C(=O)NC2CCCCC2)c2ccc(C)cc2)ccc1-n1cnnn1 (centres undefined)	3.1%	-1.9%	1.3%	23.3µM*	3.1	-5.6	0.2%	7.08µM*
CC(=O)Nc1ccc(-c2cc(NC(C)=O)n(-c3ccccc3)n2)cc1	-2.6%	8.1%[57.1 µM]	10.5%[57.1 µM]	3.4%	-4.3	x	x	x
COc1cc2c(c3oc(-c4ccccc4)cc(=O)c13)C=CC(C)(C)O2	-6.6%	-8.8%	-12.0%	39.8µM*	4.3	-11.5	28.2µM*	22.4µM*
COc1cc(C(C)C)c2c(c1)S(=O)(=O)N(COc1cc(=O)n3cccc(OCCN4CCCCC4)c3n1)C2=O	x	x	x	x	-0.7	x	x	x
Cc1ccc(NC(=S)NC2CCCC2)cc1C	6.1%	6.1%	1.6%	-3.3%	0.7	x	x	x
C=CCSC1=C(C#N)C(c2ccccc2OCC)C(C#N)C(=O)N1 (centres undefined)	32.4%	8.3%	-4.3%	u	5.8	1.8	56.4%	44.7µM*
CCc1ccccc1NC(=O)CNC(=O)c1ccc(S(=O)(=O)NCc2ccco2)cc1	x	x	x	-2.1%	x	x	x	x
COc1ccc(C2=CC(=O)C[C@H](c3ccc(OC)cc3)C2)cc1	-18.9%	-1.1%[57.1 µM]	20.3%[57.1 µM]	4.4%	x	x	x	x
Cc1ccc(NC2c3ncccc3C(=O)N2Cc2cccs2)cc1 (centres undefined)	14.9%	6.4%[57.1 µM]	15.1%[57.1 µM]	52.1µM*	0.9	-2.9	1.8%	-21.0%
O=c1cc(-c2ccc(O)c(O)c2)oc2ccccc12	x	x	x	x	-20.4	x	x	x
O=c1c2ccccc2nc(/C=C/c2cccnc2)n1CCc1ccccc1	5.5%	-3.9%[57.1 µM]	10.5%[57.1 µM]	52.1µM*	-1.6	1.9	-25.3%	44.7µM*
CC(C)c1nc(N2CCN(C(=O)c3ccccc3)CC2)c(C#N)c2c1COC(C)(C)C2	13.3%	35.1%[57.1 µM]	0.0%[57.1 µM]	u	0.0	2.3	-10.3%	22.4µM*
CN(C)Cc1c(C(=O)N/N=C/c2ccccc2OCc2c(F)cccc2Cl)nnn1-c1nonc1N	13.5%	-5.8%	5.1%	36.9µM*	-4.3	-4.1	-0.3%	7.08µM*
NCC(=O)N[C@@H](CCCN=C(N)N)C(=O)NCC(=O)N[C@@H](CC(=O)O)C(=O)N[C@@H](CO)C(=O)N1CCC[C@H]1C(=O)O	x	x	x	x	-1.9	x	x	x
CC(=O)Nc1ccc(NC(=O)COC(=O)c2c(C)nn(-c3ccccc3)c2C)cc1	1.6%	-7.9%	-19.2%	-0.2%	2.0	x	x	x
SMILES	Eya2 phos inh	TrxR1 substrate	TrxR1 inh	IDH1 R132H inh	FBPA coupling cs	Resorufin autofl	WT IDH1 inh	mIDH1 confirm
CCc1ccc(NC(=O)CN2C(=O)C3CCCN3c3ccc(S(=O)(=O)N(CC)CC)cc32)cc1 (centres undefined)	x	-1.3%[57.1 µM]	3.0%[57.1 µM]	44.7µM*	x	-5.4	-3.6%	28.2µM*
Cc1cc(=O)[nH]c(SCC(=O)Nc2ncc(S(=O)(=O)c3ccc([N+](=O)[O-])cc3)s2)n1	9.3%	-6.6%[57.1 µM]	-18.5%[57.1 µM]	u	12.2	3.6	u	-17.1%
C[C@H]1CN([C@@H](C)CO)C(=O)CCCn2nncc2CO[C@H]1CN(C)S(=O)(=O)c1ccc(Oc2ccccc2)cc1	x	x	x	u	x	1.8	1.7%	u
Cc1cc2c(cc1C)N(C(=O)CCl)CC(=O)N2	x	x	x	-10.2%	x	x	x	x
Cc1cc(C(C)(C)C)cc(S(=O)(=O)Nc2ccc(O)c(C(=O)O)c2)c1C	-6.3%	10.1%	19.5%[57.1 µM]	u	12.9	-0.5	0.7%	28.2µM*
Cc1ccc(-c2nn3c(-c4ccccc4C)nnc3c3ccccc23)cc1	x	18.6%	29.8%	39.8µM*	x	1.0	-1.8%	22.4µM*
COc1cc(OC)c(/C=C/c2c3ccccc3cc[n+]2C)c(OC)c1	x	-8.4%	2.0%	x	x	x	x	x
Cc1ccc(CN2CCSc3ccc(C(=O)N4CCN(c5ncccn5)CC4)cc32)cc1	0.2%	21.0%	10.1%	u	-3.2	6.2	3.5%	15.8µM*
CCN(CC)C(=O)c1sc2c(c1C)c(=O)n(-c1ccccc1)c(=O)n2Cc1c(C)cc(C)cc1C	x	6.6%[57.1 µM]	17.6%[57.1 µM]	39.8µM*	x	-5.5	-4.8%	35.5µM*
CCN(CCO)c1ncnc2c1sc1nc(C(C)C)c3c(c12)CC(C)(C)OC3	-2.4%	4.5%	9.2%	u	-8.0	-13.0	7.08µM*	6.31µM*
CCCc1cc(N2CCN(C(=O)c3ccco3)CC2)n2c(nc3ccccc32)c1C#N	-8.5%	16.6%[57.1 µM]	1.9%[57.1 µM]	u	3.7	-3.9	u	39.8µM*
COc1cc(-c2nc3c(c(C)nn3-c3ccccc3)c3cc(OC)c(OC)cc23)ccc1O	13.6%	48.4%	7.1%[57.1 µM]	u	-15.7	1.5	0.1%	10µM*
